In article PMC9911399, “Two distinct binding modes provide the RNA-binding protein RbFox with extraordinary sequence specificity”:
Substitutions are numbered along the chain they refer to; changes in the protein carry UniProt numbers. Whole data set: some 16,000 sequences, median “ka relative to ugcaugu” near 0.0091, cut for the highest 2% near 0.032. This excerpt belongs to a sample that is enriched for the highest values.

T1: RBFOX1 RRM (Homo sapiens, UniProt Q9NWB1 109-208)
T1 sequence: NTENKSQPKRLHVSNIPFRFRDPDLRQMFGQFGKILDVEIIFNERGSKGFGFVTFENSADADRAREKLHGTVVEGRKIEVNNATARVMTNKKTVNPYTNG

B1: GGGUACA (DNA:RNA)
RNA: GGGAGACCGGAAUUCAGAUUGUCCGGGUACAUUAAAUCCCGUCGUAGCCACCA
DNA 1: CAATCTGAATTCCGGTCTCCC
DNA 2: TGGTGGCTACGACGGGATT
B2: GUUCUUU (DNA:RNA)
RNA: B1 RNA with G26U, G27U, U28C, A29U, C30U, A31U
DNA 1: CAATCTGAATTCCGGTCTCCC
DNA 2: TGGTGGCTACGACGGGATT
B3: UCUUAUA (DNA:RNA)
RNA: B1 RNA with G25U, G26C, G27U, C30U
DNA 1: CAATCTGAATTCCGGTCTCCC
DNA 2: TGGTGGCTACGACGGGATT
B4: UAGUUAU (DNA:RNA)
RNA: B1 RNA with G25U, G26A, A29U, C30A, A31U
DNA 1: CAATCTGAATTCCGGTCTCCC
DNA 2: TGGTGGCTACGACGGGATT
B5: CCUCUCC (DNA:RNA)
RNA: B1 RNA with G25C, G26C, G27U, U28C, A29U, A31C
DNA 1: CAATCTGAATTCCGGTCTCCC
DNA 2: TGGTGGCTACGACGGGATT
B6: AUAACCC (DNA:RNA)
RNA: B1 RNA with G25A, G26U, G27A, U28A, A29C, A31C
DNA 1: CAATCTGAATTCCGGTCTCCC
DNA 2: TGGTGGCTACGACGGGATT
B7: GGCGCUG (DNA:RNA)
RNA: B1 RNA with G27C, U28G, A29C, C30U, A31G
DNA 1: CAATCTGAATTCCGGTCTCCC
DNA 2: TGGTGGCTACGACGGGATT
B8: GGUGUCA (DNA:RNA)
RNA: B1 RNA with G27U, U28G, A29U
DNA 1: CAATCTGAATTCCGGTCTCCC
DNA 2: TGGTGGCTACGACGGGATT
B9: AAACCAG (DNA:RNA)
RNA: GGGAGACCGGAAUUCAGAUUGUCCAAACCAGUUAAAUCCCGUCGUAGCCACCA
DNA 1: CAATCTGAATTCCGGTCTCCC
DNA 2: TGGTGGCTACGACGGGATT
B10: AACUAGA (DNA:RNA)
RNA: B1 RNA with G25A, G26A, G27C, C30G
DNA 1: CAATCTGAATTCCGGTCTCCC
DNA 2: TGGTGGCTACGACGGGATT
B11: AUUUUUU (DNA:RNA)
RNA: B9 RNA with A26U, A27U, C28U, C29U, A30U, G31U
DNA 1: CAATCTGAATTCCGGTCTCCC
DNA 2: TGGTGGCTACGACGGGATT
B12: GGGAGUG (DNA:RNA)
RNA: B1 RNA with U28A, A29G, C30U, A31G
DNA 1: CAATCTGAATTCCGGTCTCCC
DNA 2: TGGTGGCTACGACGGGATT
B13: GGGAUUC (DNA:RNA)
RNA: B1 RNA with U28A, A29U, C30U, A31C
DNA 1: CAATCTGAATTCCGGTCTCCC
DNA 2: TGGTGGCTACGACGGGATT
B14: GGAAUUC (DNA:RNA)
RNA: B1 RNA with G27A, U28A, A29U, C30U, A31C
DNA 1: CAATCTGAATTCCGGTCTCCC
DNA 2: TGGTGGCTACGACGGGATT
B15: GGAGUGU (DNA:RNA)
RNA: B1 RNA with G27A, U28G, A29U, C30G, A31U
DNA 1: CAATCTGAATTCCGGTCTCCC
DNA 2: TGGTGGCTACGACGGGATT
B16: CGGAGUG (DNA:RNA)
RNA: B1 RNA with G25C, U28A, A29G, C30U, A31G
DNA 1: CAATCTGAATTCCGGTCTCCC
DNA 2: TGGTGGCTACGACGGGATT
B17: CGGAUUC (DNA:RNA)
RNA: B1 RNA with G25C, U28A, A29U, C30U, A31C
DNA 1: CAATCTGAATTCCGGTCTCCC
DNA 2: TGGTGGCTACGACGGGATT
B18: AGUAUUG (DNA:RNA)
RNA: B9 RNA with A26G, A27U, C28A, C29U, A30U
DNA 1: CAATCTGAATTCCGGTCTCCC
DNA 2: TGGTGGCTACGACGGGATT
B19: GCGUCGG (DNA:RNA)
RNA: B1 RNA with G26C, A29C, C30G, A31G
DNA 1: CAATCTGAATTCCGGTCTCCC
DNA 2: TGGTGGCTACGACGGGATT
B20: CGGCUAU (DNA:RNA)
RNA: B9 RNA with A25C, A26G, A27G, C29U, G31U
DNA 1: CAATCTGAATTCCGGTCTCCC
DNA 2: TGGTGGCTACGACGGGATT

Molecular target: T1, RBFOX1 RRM
Assay: EMSA; HiTS-Eq, 1 nM pool, 10 min; buffer printed only for the single-RNA assays: 10 mM Tris pH 7.5, 150 mM NaCl, 3.4 mM EDTA, 0.001% NP-40, 30 C
Conditions: tags: His6 N-terminal (pET28a); label: 5' 32P
Summary of the method: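 Purified RbFox RRM (wild type or mutant) was equilibrated for 10 min in 50 µL with 1 nM of a 5′-radiolabelled pool of RNA with 7 randomized nucleotides, its flanks annealed to DNA oligonucleotides, across increasing protein concentrations. Free RNA was separated by 8% native PAGE, excised, reverse-transcribed, PCR-barcoded and sequenced on an Illumina HiSeq 2500. Relative association constants came from read-count changes of each variant against the control reaction, normalised to the cognate motif.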

First: B1
Second: B2
The binding signal of the first is lower: 0.0112 KA relative to UGCAUGU for the first, 0.0158 KA relative to UGCAUGU for the second.

First: B3
Second: B4
The binding signal of the first is lower: 0.00158 KA relative to UGCAUGU for the first, 0.00794 KA relative to UGCAUGU for the second.

First: B5
Second: B6
The binding signal of the first is higher: 0.00489 KA relative to UGCAUGU for the first, 0.00143 KA relative to UGCAUGU for the second.

Compared with B7, B8 is lower in binding signal: 0.0174 KA relative to UGCAUGU for the first, 0.00539 KA relative to UGCAUGU for the second.

First: B9
Second: B10
The binding signal of the first is lower: 0.000872 KA relative to UGCAUGU for the first, 0.00203 KA relative to UGCAUGU for the second.

Compared with B11, B12 is higher in binding signal: 0.007 KA relative to UGCAUGU for the first, 0.0333 KA relative to UGCAUGU for the second.

First: B13
Second: B14
The binding signal of the first is higher: 0.044 KA relative to UGCAUGU for the first, 0.018 KA relative to UGCAUGU for the second.

First: B15
Second: B16
The binding signal of the first is lower: 0.0229 KA relative to UGCAUGU for the first, 0.0283 KA relative to UGCAUGU for the second.

First: B17
Second: B18
The binding signal of the first is higher: 0.0273 KA relative to UGCAUGU for the first, 0.0121 KA relative to UGCAUGU for the second.

First: B19
Second: B20
The binding signal of the first is higher: 0.0208 KA relative to UGCAUGU for the first, 0.0107 KA relative to UGCAUGU for the second.
